Activity calls are given as the source filed them.
Assays:
[1] = system: PRMT1 (protein arginine N-methyltransferase 1); experiment: small molecules binding arginine methyltransferase PRMT1 – biochemical, small-molecule microarray, 635 nm fluorescence, primary screen (AID 1088); conditions: higher = more signal;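 further: binding of Prmt1 protein to compounds spotted on small-molecule microarray slides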
[2] = growth effects on S. cerevisiae YJM789 – YJM789 clinical isolate, OD600, 24 h, basal, primary screen (AID 1089); conditions: higher = more signal, called active from +8 up or from −8 down;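 further: growth of clinical yeast isolate S. cerevisiae YJM 789 seeded 1000 cells per well; test concentration not given here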
[3] = S. pombe growth modifiers, basal conditions – strain 972, OD600, 24 h, no modulator, primary screen (AID 1090);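 further: basal condition with compound alone and no growth modifier present; test concentration not given here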; conditions: S. pombe 972 growth, higher = more signal, called active from +8 up or from −8 down
[4] = budding yeast growth modifiers under rapamycin – strain BY4716, OD600, 96 h, primary screen (AID 1091); further: test concentration not given here; conditions: S. cerevisiae BY4716 + rapamycin, higher = more signal, called active from +8 up or from −8 down
[5] = target: Torsin-1A-interacting protein 2 (Homo sapiens) (UniProt Q8NFQ8); experiment: small molecules binding lysate-expressed LULL1 – cell lysate, human LULL1 lysate, 635/667 nm fluorescence, primary screen (AID 1092); conditions: small-molecule microarray, hLULL1 lysate binding, 635 nm fluorescence; higher = more signal;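 further: probe is lysate of COS7 cells overexpressing human LULL1; score merges per-feature 667 nm fluorescence with signal-to-noise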
[6] = optical density change of DRC41 E. coli – strain DRC41, OD650, 24 h, E. coli filamentation project, primary screen (AID 1093);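 further: MC1000 strain lacking acrAB efflux and sulA so SOS filamentation is blocked; test concentration not given here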; conditions: E. coli DRC41 growth, higher = more signal, called active from +8 up or from −8 down
[7] = probe aLefty2 binding to arrayed compounds – biochemical, biotinylated probe, 635/667 nm fluorescence, primary screen (AID 1094); conditions: small-molecule microarray, higher = more signal;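 further: score merges spot fluorescence near 667 nm with spot signal-to-noise ratio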
[8] = system: Noggin (protein binding on small-molecule microarray); experiment: small molecules binding Noggin protein – biochemical, 635/667 nm fluorescence, primary screen (AID 1095); conditions: 635 nm fluorescence, higher = more signal;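 further: score merges 667 nm feature fluorescence with signal to noise over triplicate slides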
[9] = target: Neurogenic locus notch homolog protein 3 (Homo sapiens) (UniProt Q9UM47); experiment: small molecules binding NOTCH3 protein – biochemical, 635/667 nm fluorescence, primary screen (AID 1096); conditions: small-molecule microarray, 635 nm fluorescence, higher = more signal
[10] = probe aEGFR binding to arrayed compounds – biochemical, biotinylated probe, 635/667 nm fluorescence, primary screen (AID 1097); conditions: small-molecule microarray, higher = more signal;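 further: probe is a biotinylated anti-EGFR antibody binding compounds printed on slides; score combines fluorescence near 667 nm and signal to noise of each spot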
[11] = system: Plasmodium falciparum Sir2 (PF13_0152, Sir2A); experiment: Plasmodium falciparum Sir2A binding compounds – biochemical, small-molecule microarray, 635 nm fluorescence, primary screen (AID 1098); conditions: fluorescence 635 nm, higher = more signal;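 further: score merges spot fluorescence intensity with its signal-to-noise ratio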
[12] = probe aDKK1 binding to arrayed compounds – biochemical, biotinylated probe, 635/667 nm fluorescence, primary screen (AID 1099); conditions: small-molecule microarray, higher = more signal;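 further: score merges 667nm spot fluorescence with signal to noise across triplicate slides; reference of the scale not given here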
[13] = probe aCHRDL2 binding to arrayed compounds – biochemical, biotinylated probe, 635/667 nm fluorescence, primary screen (AID 1100); conditions: small-molecule microarray, higher = more signal
[14] = change in splice reporter luminescence, either direction, cell-based, HEK293, spliceosome inhibition project, primary screen (AID 1101); conditions: HEK293 splicing luciferase reporter, 24 h, higher = more signal, called active from +8 up or from −8 down;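 further: HEK293 cells carrying a splicing-competent luciferase reporter gene; test concentration not given here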
[15] = target: Fibroblast growth factor 10 (Homo sapiens) (UniProt O15520); experiment: compounds binding fibroblast growth factor 10 – biochemical, small-molecule microarray, 635 nm fluorescence, primary screen (AID 1102); conditions: FGF10 binding, fluorescence 635 nm, higher = more signal
[16] = system: glycogen synthase kinase-3 (GSK3A per assay name; protocol says GSK3B); experiment: compounds binding glycogen synthase kinase-3 – biochemical, small-molecule microarray, 635 nm fluorescence, GSK3A, primary screen (AID 1103); conditions: fluorescence 635 nm, higher = more signal; further: the record names both GSK3A and GSK3B
[17] = target: Epidermal growth factor receptor (Homo sapiens) (UniProt P00533); experiment: compounds binding epidermal growth factor receptor – biochemical, small-molecule microarray, 635 nm fluorescence, primary screen (AID 1104); conditions: EGFR binding, higher = more signal;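 further: score merges 667 nm emission intensity with spot signal to noise over triplicate slides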
[18] = target: Follistatin-related protein 3 (Homo sapiens) (UniProt O95633); experiment: compounds binding follistatin-related protein 3 – biochemical, small-molecule microarray, 635 nm fluorescence, primary screen (AID 1105); conditions: FSTL3 binding, higher = more signal;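 further: score merges emission near 667 nm and signal to noise per printed spot across three slides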
[19] = target: Dickkopf-related protein 1 (Homo sapiens) (UniProt O94907); experiment: small molecules binding DKK1 protein – biochemical, small-molecule microarray, 635 nm fluorescence scan, primary screen (AID 1106); conditions: higher = more signal;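 further: score merges emission near 667 nm with signal to noise over three replicate slides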
[20] = system: Inhibin beta A chain (activin A); experiment: small molecules binding activin A – biochemical, small-molecule microarray, 635 nm fluorescence scan, primary screen (AID 1107); conditions: INHBA, higher = more signal;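 further: mouse activin A protein probed at 4.33 µg/mL on printed slides; score merges bound-protein fluorescence near 667 nm with spot signal-to-noise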

Chain of Dickkopf-related protein 1 (Homo sapiens) (O94907 whole entry, looked up): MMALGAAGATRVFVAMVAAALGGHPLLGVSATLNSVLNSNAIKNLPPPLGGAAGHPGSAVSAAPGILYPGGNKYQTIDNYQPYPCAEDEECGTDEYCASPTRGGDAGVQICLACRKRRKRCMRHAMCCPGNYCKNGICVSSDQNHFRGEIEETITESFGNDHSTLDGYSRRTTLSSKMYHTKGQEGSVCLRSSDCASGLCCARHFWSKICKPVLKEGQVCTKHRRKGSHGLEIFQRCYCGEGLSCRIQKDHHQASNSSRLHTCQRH
Chain of Neurogenic locus notch homolog protein 3 (Homo sapiens) (Q9UM47 whole entry, looked up): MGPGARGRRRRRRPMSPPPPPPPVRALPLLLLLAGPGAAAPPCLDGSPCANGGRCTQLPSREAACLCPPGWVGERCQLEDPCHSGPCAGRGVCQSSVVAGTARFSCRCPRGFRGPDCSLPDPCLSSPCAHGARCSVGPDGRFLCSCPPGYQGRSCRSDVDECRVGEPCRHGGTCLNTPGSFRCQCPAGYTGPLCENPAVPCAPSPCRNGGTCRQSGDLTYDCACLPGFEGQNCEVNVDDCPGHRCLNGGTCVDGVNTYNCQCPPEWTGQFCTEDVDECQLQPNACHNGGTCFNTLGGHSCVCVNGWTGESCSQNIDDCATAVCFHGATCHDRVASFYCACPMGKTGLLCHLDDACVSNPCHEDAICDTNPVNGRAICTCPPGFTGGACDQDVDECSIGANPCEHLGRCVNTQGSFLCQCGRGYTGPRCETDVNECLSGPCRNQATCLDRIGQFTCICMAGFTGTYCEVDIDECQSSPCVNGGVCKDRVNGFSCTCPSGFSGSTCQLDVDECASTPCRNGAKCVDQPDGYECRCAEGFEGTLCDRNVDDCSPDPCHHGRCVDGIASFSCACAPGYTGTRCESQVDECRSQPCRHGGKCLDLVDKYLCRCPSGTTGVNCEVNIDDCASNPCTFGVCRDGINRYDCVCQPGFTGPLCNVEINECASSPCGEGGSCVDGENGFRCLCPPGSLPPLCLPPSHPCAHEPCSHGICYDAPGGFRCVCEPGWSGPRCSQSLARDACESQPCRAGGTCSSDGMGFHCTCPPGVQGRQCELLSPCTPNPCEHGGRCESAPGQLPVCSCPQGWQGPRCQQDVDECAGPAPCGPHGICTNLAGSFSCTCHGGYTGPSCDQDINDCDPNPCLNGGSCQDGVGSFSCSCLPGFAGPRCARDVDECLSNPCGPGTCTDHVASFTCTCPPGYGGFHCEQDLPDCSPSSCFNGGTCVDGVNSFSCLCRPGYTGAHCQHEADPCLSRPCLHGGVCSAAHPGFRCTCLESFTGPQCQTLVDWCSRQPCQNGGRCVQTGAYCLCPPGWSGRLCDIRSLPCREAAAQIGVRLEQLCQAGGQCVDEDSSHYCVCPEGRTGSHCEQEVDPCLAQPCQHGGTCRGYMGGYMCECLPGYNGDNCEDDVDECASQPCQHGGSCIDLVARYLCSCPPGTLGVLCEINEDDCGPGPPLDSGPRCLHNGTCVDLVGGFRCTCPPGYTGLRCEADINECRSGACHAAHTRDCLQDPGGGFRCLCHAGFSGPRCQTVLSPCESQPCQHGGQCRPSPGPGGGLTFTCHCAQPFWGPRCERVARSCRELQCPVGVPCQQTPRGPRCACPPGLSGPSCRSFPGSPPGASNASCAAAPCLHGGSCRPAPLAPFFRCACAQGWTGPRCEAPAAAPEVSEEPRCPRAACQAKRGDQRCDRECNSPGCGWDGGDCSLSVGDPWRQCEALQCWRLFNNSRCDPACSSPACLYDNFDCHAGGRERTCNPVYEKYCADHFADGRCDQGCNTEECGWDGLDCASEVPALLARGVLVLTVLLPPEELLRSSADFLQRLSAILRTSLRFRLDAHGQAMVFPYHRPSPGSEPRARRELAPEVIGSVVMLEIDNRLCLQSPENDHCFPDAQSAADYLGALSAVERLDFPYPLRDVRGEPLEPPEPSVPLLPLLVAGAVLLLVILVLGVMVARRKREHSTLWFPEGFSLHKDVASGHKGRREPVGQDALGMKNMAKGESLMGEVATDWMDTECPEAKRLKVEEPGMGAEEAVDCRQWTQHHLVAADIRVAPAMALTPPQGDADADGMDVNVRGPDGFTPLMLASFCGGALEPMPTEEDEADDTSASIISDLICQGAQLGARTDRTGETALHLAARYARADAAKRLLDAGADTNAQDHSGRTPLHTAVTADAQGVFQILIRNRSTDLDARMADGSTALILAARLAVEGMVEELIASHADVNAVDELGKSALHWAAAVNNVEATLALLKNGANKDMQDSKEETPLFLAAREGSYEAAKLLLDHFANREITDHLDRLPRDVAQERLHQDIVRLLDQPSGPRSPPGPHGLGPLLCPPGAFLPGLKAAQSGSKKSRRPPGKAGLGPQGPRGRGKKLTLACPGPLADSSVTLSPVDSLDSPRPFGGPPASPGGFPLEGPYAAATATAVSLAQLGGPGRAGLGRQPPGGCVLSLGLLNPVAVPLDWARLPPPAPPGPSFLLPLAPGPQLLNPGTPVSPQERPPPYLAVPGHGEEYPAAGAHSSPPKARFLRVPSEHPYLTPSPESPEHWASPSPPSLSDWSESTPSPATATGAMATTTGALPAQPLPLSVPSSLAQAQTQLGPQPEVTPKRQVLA
Chain of Torsin-1A-interacting protein 2 (Homo sapiens) (Q8NFQ8 whole entry, looked up): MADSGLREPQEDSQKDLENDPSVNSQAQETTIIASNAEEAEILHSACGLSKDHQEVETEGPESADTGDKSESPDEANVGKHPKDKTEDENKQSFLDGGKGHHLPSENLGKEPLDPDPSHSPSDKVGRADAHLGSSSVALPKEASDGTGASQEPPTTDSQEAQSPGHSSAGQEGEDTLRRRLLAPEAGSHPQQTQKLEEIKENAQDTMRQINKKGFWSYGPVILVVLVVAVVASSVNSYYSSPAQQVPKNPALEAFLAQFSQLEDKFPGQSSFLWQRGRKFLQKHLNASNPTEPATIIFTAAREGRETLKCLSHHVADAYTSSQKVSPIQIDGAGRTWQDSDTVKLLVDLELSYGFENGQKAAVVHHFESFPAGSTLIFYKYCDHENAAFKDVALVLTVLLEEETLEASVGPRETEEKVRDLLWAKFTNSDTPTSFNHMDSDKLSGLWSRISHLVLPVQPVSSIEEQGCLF
Chain of Follistatin-related protein 3 (Homo sapiens) (O95633 whole entry, looked up): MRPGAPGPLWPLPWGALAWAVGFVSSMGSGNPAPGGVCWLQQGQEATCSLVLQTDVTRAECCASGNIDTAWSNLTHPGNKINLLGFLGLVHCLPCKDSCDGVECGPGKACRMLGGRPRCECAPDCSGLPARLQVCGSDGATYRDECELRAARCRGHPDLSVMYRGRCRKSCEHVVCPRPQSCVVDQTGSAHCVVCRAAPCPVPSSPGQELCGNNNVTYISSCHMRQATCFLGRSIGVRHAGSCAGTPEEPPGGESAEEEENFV
Chain of Fibroblast growth factor 10 (Homo sapiens) (O15520 whole entry, looked up): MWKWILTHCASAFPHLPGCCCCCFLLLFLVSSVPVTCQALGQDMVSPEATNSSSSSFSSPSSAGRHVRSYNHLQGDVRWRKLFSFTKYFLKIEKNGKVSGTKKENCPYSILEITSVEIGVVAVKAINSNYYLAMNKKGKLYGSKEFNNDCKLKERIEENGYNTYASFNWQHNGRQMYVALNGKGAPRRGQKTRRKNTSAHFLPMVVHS
Chain of Epidermal growth factor receptor (Homo sapiens) (P00533 whole entry, looked up): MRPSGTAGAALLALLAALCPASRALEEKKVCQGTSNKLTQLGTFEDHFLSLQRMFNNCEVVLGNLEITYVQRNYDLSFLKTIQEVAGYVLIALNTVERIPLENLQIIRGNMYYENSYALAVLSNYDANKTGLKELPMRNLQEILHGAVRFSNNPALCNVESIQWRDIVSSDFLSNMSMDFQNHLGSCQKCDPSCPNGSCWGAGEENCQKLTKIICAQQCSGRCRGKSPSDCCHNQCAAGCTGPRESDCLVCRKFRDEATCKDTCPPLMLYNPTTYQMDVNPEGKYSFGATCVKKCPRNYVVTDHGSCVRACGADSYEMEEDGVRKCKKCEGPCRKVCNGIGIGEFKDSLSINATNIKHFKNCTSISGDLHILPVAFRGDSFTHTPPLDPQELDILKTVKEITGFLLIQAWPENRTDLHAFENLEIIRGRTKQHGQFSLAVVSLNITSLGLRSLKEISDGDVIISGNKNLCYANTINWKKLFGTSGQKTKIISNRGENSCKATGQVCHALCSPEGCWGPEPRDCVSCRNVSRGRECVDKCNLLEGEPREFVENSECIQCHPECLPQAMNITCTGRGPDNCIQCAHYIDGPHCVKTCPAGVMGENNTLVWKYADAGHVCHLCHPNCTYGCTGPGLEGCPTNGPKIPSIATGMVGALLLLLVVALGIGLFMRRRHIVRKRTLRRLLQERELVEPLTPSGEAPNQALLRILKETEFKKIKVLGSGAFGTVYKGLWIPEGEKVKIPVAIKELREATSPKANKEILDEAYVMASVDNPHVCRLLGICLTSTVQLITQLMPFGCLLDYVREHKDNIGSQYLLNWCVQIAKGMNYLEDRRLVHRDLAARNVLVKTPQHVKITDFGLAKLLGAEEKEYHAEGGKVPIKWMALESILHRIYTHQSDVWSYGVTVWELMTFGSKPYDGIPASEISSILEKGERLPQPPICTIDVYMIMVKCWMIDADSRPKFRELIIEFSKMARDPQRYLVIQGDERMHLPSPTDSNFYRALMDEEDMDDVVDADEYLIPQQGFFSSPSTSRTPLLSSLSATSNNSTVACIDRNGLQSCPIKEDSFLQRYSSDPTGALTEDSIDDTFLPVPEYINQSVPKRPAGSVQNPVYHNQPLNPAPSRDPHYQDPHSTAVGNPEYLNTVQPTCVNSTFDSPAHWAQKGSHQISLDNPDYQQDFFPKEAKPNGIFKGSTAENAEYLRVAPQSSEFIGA

Compound	composite z-score [1]	z-score [2]	z-score [3]	z-score [4]	composite z-score [5]	z-score [6]	composite z-score [7]	composite z-score [8]	composite z-score [9]	composite z-score [10]	composite z-score [11]	composite z-score [12]	composite z-score [13]	z-score [14]	composite z-score [15]	composite z-score [16]	composite z-score [17]	composite z-score [18]	composite z-score [19]	composite z-score [20]
CCN(CC)c1ccc(N2CC=CC34O[C@@H]5/C=C\CCCOC(=O)C5[C@H]3C(=O)N(CCCCCO)[C@@H]4C2=O)cc1 (stereo not given in full)	-0.752	-0.177 (inactive)	-0.691 (inactive)	-0.624 (inactive)	0.45	-0.838 (inactive)	-0.231	-0.873	-0.404	-0.216	0.643	0.123	0.397	0.643 (inactive)	-1.47	-1.4	-0.983	-1.42	-1.01	-0.399
CC(C)CNC(=O)[C@@]1(C)c2ccccc2C(=O)N(Cc2ccccc2)[C@H]1c1ccc(CO)cc1	-0.579	-1.79 (inactive)	-0.849 (inactive)	-0.879 (inactive)	3.04	-0.483 (inactive)	0.0397	-1.79	-0.643	-0.285	0.651	0.569	1.19	0.622 (inactive)	-1.21	-1.01	-1.56	-2.11	-1.88	-1.02
CCOC(=O)C1=CC[C@@H](c2ccccc2)N(S(=O)(=O)c2ccc(C)cc2)[C@H]1C=C(C)C	1.54	0.465 (inactive)	2.76 (inactive)	4 (inactive)	3.22	0.322 (inactive)	0.0704	0.793	1.06	0.101	0.625	0.367	0.688	-0.925 (inactive)	1.02	0.604	1.01	1.38	0.226	1.11
COC(=O)c1ccc(OC)c(/C=C\CC(CCc2ccccc2)OC(C)=O)c1 (stereo not given)	-0.0961	-0.714 (inactive)	-0.645 (inactive)	-0.21 (inactive)	0.324	-0.031 (inactive)	-0.154	-0.358	-0.255	-0.0899	-0.388	-0.493	-0.101	-0.101 (inactive)	-0.614	-0.0629	-0.309	0.21	0.239	1.53
C=CCC(OC(C)=O)[C@@H]1[C@@H](N(Cc2cc3ccccc3o2)C(=O)Cc2ccc(OC)cc2)c2cc(OCCCO)ccc2N1C(=O)c1ccc(-c2ccccc2)cc1 (stereo not given in full)	-0.427	0.0801 (inactive)	-0.709 (inactive)	0.714 (inactive)	0.238	1.53 (inactive)	0.0689	-0.624	-1.09	-0.127	-0.297	0.068	0.63	-0.354 (inactive)	-0.185	-0.158	-0.426	-0.272	-0.45	1.34
Cc1ccc(N2C(=O)c3ccccc3[C@](C)(C(=O)NC(C)C)[C@@H]2c2ccc(CO)cc2)nc1	0.595	-0.273 (inactive)	-1.14 (inactive)	-1.8 (inactive)	3.07	1.19 (inactive)	-0.0153	-2.13	-0.572	-0.36	0.118	-0.0537	1.04	0.415 (inactive)	-1.22	-0.738	-1.21	-2.01	-1.63	-2.54
C=C(CCCC)/C(=C/C[C@@H](OC(=O)c1ccncc1)c1ccccc1OCCO)c1cc(C(=O)OC)ccc1OC	1.49	0.176 (inactive)	-0.587 (inactive)	0.259 (inactive)	2.75	0.478 (inactive)	-0.0154	0.987	0.754	0.0895	0.96	-0.0551	-0.133	-0.322 (inactive)	0.659	0.272	0.145	0.422	0.135	0.851
CCOC(=O)C[C@H]1[C@H](OC(=O)c2ccccc2-c2ccccc2)[C@@H](NC(=O)c2ccccc2)c2cc(OCCCO)ccc2N1C(=O)Cc1ccc(OC)cc1	-0.175	-0.211 (inactive)	-0.0183 (inactive)	0.452 (inactive)	0.601	-0.922 (inactive)	-0.0963	-0.0496	-0.196	-0.108	0.0521	-0.0327	0.0247	-0.269 (inactive)	0.0268	-0.519	-0.104	-0.183	-0.0633	0.264
O=C1N(CCS(=O)(=O)c2ccccc2)c2ccccc2[C@H]2OC(c3ccc(OCCCO)cc3)=N[C@@]12CCS(=O)(=O)c1ccccc1	1.55	2.95 (inactive)	2.54 (inactive)	7.94 (inactive)	3.1	0.8 (inactive)	0.856	1.08	1.07	0.723	1.31	1.59	1.16	-0.0214 (inactive)	1.35	1.31	0.736	1.31	0.9	1.29
CC[C@@H]1[C@@H]2C3C(=O)N(CC)C(=O)C3CC(=O)[C@@H]2[C@H](c2ccc(C)cc2)N1S(=O)(=O)c1ccc(C)cc1 (stereo not given in full)	1.29	-2.69 (inactive)	0.321 (inactive)	0.336 (inactive)	3.3	0.957 (inactive)	-0.128	0.381	0.919	-0.0371	0.426	0.384	0.246	-1.52 (inactive)	0.859	1.31	0.174	0.748	0.238	0.241

— PubChem BioAssay
